# High-throughput results deposited in PubChem by National Center for Advancing Translational Sciences (NCATS).
# Sampled rows, rich in hits. Any-hit rate of the full collection: about 12%.
# AMA1-RON2 inh: inhibitors of Plasmodium falciparum AMA1-RON2 interaction | AlphaScreen AMA1-biotinylated RON2 peptide binding | Potency, µM (series often up to 58.2 µM), inactives show top-dose activity change, negative = inhibition, usual class: inhibitors | actives 0.2% (n = 360,000);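 further: 0% = vehicle wells and -100% = peptide control; nearly all actives have a fitted effect of over 45% in size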
#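 AMA1 (3D7) with his tag at 25 nM final met compounds first, then biotinylated RON2 peptide at 25 nM; detection used donor plus acceptor beads, 10 µg/mL apiece, read by AlphaScreen after 30 min at room temperature.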
# Pf growth 96h: P. falciparum growth inhibition at 96 hours | P. falciparum luciferase reporter growth, 96 h | Potency, µM (doses to about 28.7 µM), for the others: top-dose activity change, negative = inhibition, most hits filed as inhibitors | actives 6.9% (n = 320,000); further: on the % scale 0 is the no-effect control and ±100 the full control effect
#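 Erythrocytes infected with luciferase-expressing P. falciparum were dispensed at 2% hematocrit and 0.05% parasitemia (final), then incubated with compounds 96 hours at 37 C in 5% CO2. Luminescence after detection reagent addition reported growth.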
# HCV inh: blocks hepatitis C virus. Huh7.5.1 HCVcc-Cre infection, luciferase reporter, 44 h. Potency, µM (titrated, usually from 41.8 µM), for the others: top-dose activity change, negative = inhibition, usual class: inhibitors. actives 3.4% (n = 340,000); further: on the % scale 0 is the no-effect control and ±100 the full control effect
#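 Antiviral activity was scored by luciferase reporter output from cells infected with HCVcc-Cre (~0.5 moi) in presence of compound, 44 h infection period, cells seeded 1,000/well 4 h prior.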
# SARS PLpro yeast: SARS-CoV PLP inhibition in yeast. S. cerevisiae expressing SARS-CoV PLpro, growth rescue. Potency, µM (highest dose often 32.9 µM), without a hit: top-dose activity, positive = growth rescue, most hits filed as activators. actives 0.19% (n = 330,000). AID 485353; calls by dose curve; further: 0% is about no effect; nearly all actives have a fitted effect of over 55% in size
# Pf growth 48h: inhibits P. falciparum growth in the first generation, 48 h. P. falciparum luciferase growth in erythrocytes, 48 h. Potency, µM (highest dose often 28.7 µM), for inactives: top-dose activity change, negative = inhibition, hits mostly inhibitors. actives 5.9% (n = 310,000). AID 504832; further: on the % scale 0 is the no-effect control and ±100 the full control effect
#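 Cell-based growth assay: transgenic P. falciparum expressing firefly luciferase, cultured in red cells within RPMI 1640 containing 0.5% w/v Albumax, 24 mM bicarbonate and gentamycin. A drop in luciferase activity indicates inhibition.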
# NS1 function inh: inhibitors of influenza NS1 protein function. AID 2326. Potency, µM (titrated, usually from 46.1 µM), without a hit: at the highest dose activity, positive = more growth. actives 0.4% (n = 270,000); calls by dose curve; further: actives are rising curves; nearly all actives have a fitted effect of over 50% in size
#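 S. cerevisiae expressing influenza A NS1, grown in glucose, washed, then diluted 1:100 into pH 6.0 -URA galactose medium with 23 nl compound. Growth recovery read as OD600; NS1-free strain serves as control.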
# Active calls of the source: *; ? = inconclusive; nt = not tested or not shown; [ ] = another dose, or the depositor's remark. Unless noted, the call rests on the fitted dose curve; in most records, active means well fitted curve in the direction sought with a large enough effect; inconclusive means small, poorly fitted or top-dose-only effect, or another doubt; inactive means no such curve, though single readings can be large; an effect the other way counts as inactive or inconclusive. Potency means the concentration at half of the fitted maximal effect.
SMILES,AMA1-RON2 inh,Pf growth 96h,HCV inh,SARS PLpro yeast,Pf growth 48h,NS1 function inh
CCN(CC(=O)Nc1c(F)cccc1F)C(=O)C1CCN(c2ncnc3sc(C)c(C)c23)CC1,-6.1%,?,?,0.5%,10.4µM*,nt
Cc1ccc(-n2nnnc2SC(C)C(=O)Nc2ccccc2-c2ccccc2)cc1 (centres undefined),47.5%,9.28µM*,7.6%,?,?,13.4%
CC(C)(C)c1ccc(C(=O)N2CCCC2)s1,3.5%,33.4%,14.0%,-1.5%,84.9%,-3.6%
Cn1ncc2c(=O)[nH]nnc21,12.9%,nt,28.8%,nt,nt,nt
c1ccc([C@H]2CN3C(=N2)Sc2ccccc23)cc1,-1.3%,123.8%,?,-7.5%,71.7%,nt
OC(CNc1ccccc1)Cn1ccc2ccccc21 (centres undefined),-15.2%,-7.0%,8.4%,-1.1%,-17.2%,6.3%
CC1CCCCN1S(=O)(=O)c1ccc(C(=O)Nc2nnc(-c3ccco3)o2)cc1 (centres undefined),91.8%,4.65µM*,?,5.0%,?,-18.9%
S=C(NCCCN1CCOCC1)NCCCN1CCOCC1,-10.4%,-12.9%,-8.5%,16.5%,3.4%,6.5%
O=C1NCCCC1C(=O)N/N=C/c1cccc(Cl)c1 (centres undefined),-12.9%,16.0%,-0.1%,-0.5%,?,-1.9%
CCN(CC)c1ccc(C(=O)N/N=C(\C)c2ccc(O)cc2)cc1,1.4%,10.4µM*,-26.7%,8.6%,?,16.9%
Cc1c(N(C(=O)CNC(=O)c2ccccc2)C2(C(=O)NC3CCCC3)CCCCC2)c(=O)n(-c2ccccc2)n1C,0.2%,?,12.9%,8.9%,3.7µM*,nt
O=C(NN=C1c2ccccc2-c2ccccc21)c1ccccc1Br,26.1%,37.4%,?,-4.8%,9.7%,20.4%
Cc1sc(NC(=O)c2ccco2)c(C(c2cccnc2)N2CCCC2)c1C (centres undefined),-4.3%,10.4µM*,12.6µM*,-31.5%,11.7µM*,-20.6%
COc1ccc(/C=C(\NC(=O)c2ccc(C)cc2)C(=O)Nc2c(C)n(C)n(-c3ccccc3)c2=O)cc1,-8.9%,-22.1%,5.1%,0.3%,-28.1%,nt
O=C(Nc1ccc(Cl)cc1)Nc1ccc(N2CCCC2)c(S(=O)(=O)Nc2ccccc2Cl)c1,-12.5%,?,5.62µM*,-20.4%,?,18.1%
COCCNC(=S)N(CCc1c(C)[nH]c2ccc(Cl)cc12)Cc1cccs1,?,?,7.08µM*,-7.1%,?,nt
Fc1ccc(CNC(=S)Nc2ccccc2Cl)cc1,3.2%[2.32 µM],?,5.5%,?,17.4%,-18.5%
CCCCSc1cc(C)nc(N)n1,-9.5%,5.7%,-14.1%,1.7%,74.0%,-5.8%
O=C(CCN=C1NS(=O)(=O)c2ccccc21)OCc1nnc(-c2ccccc2)o1,25.6%,38.5%,8.0%,2.4%,2.2%,nt
CC1Cc2cc(S(=O)(=O)N3CCN(c4cccc(Cl)c4)CC3)ccc2N1C(=O)C1CC1 (centres undefined),4.7%,?,?,-9.5%,?,14.0%
Cc1ccc(CN(CC(O)COc2cccc3[nH]cc(C)c23)C(C)(C)C)cc1 (centres undefined),?,10.4µM*,?,5.6%,10.4µM*,-0.1%
CCCN(C(=O)COC(=O)CC1CCCCC1)c1c(N)n(Cc2ccccc2)c(=O)[nH]c1=O,4.2%,?,8.9%,2.8%,8.28µM*,nt
O=C(N/N=C/c1cc(Cl)ccc1O)c1ccncc1,-75.9%,?,?,0.2%,2.33µM*,-70.1%
Cc1ccc(NC(=O)N2CCC(NC(=O)c3ccco3)CC2)cc1,14.2%,-20.0%,7.7%,13.0%,8.0%,19.5%
CCCC(c1cc(C(C)(C)C)c(O)cc1C)c1cc(C(C)(C)C)c(O)cc1C,nt,nt,nt,nt,nt,-0.4%
SMILES,AMA1-RON2 inh,Pf growth 96h,HCV inh,SARS PLpro yeast,Pf growth 48h,NS1 function inh
CC(OC(=O)Cc1ccsc1)C(=O)Nc1ccc(Cl)cn1 (centres undefined),0.1%,-17.9%,22.4µM*,-1.4%,-49.0%,nt
CCC1CCCCN1C(=O)C(=O)c1cn(CC(=O)N(CC)CC)c2ccccc12 (centres undefined),9.0%,10.4µM*,5.0%,18.1%,-16.6%,13.6%
CCCCN(C)Cc1c(C)[nH]c2ccc(C)cc2c1=O,5.6%,30.6%,0.2%,5.4%,43.5%,4.1%
Cc1ccc(C(C(=O)NC2CCCCC2)N(Cc2ccccc2)C(=O)Cc2c[nH]c3ccccc23)o1 (centres undefined),-9.2%,?,?,-16.9%,?,6.6%
O=C(c1ccco1)N1CCN(C(=O)c2cnn3c2NC(c2cccs2)CC3C(F)(F)F)CC1 (centres undefined),-1.1%,-57.1%,0.5%,5.1%,?,-8.2%
Cc1cc(C)cc(S(=O)(=O)c2cnc3ccccc3n2)c1,-5.6%,?,-7.5%,1.2%,?,nt
CC(NC(=O)COC(=O)/C(=C/c1cccs1)c1cccs1)c1ccccc1 (centres undefined),-23.7%,26.7%,?,7.5%,?,-24.7%
CCc1ccc(CCC(=O)Nc2sc3c(c2C#N)CCCC3)o1,-3.4%,nt,4.47µM*,-6.3%,-18.8%,?
CC(c1ccccc1)C(CC(=O)O)C(=O)Nc1ccc(Cl)c(Cl)c1 (centres undefined),5.3%,?,5.3%,4.4%,-14.8%,?
COc1ccccc1NC(=O)Cc1noc(CSc2cc(C)c3ccccc3n2)n1,-4.1%,-24.8%,11.2µM*,-3.4%,-25.3%,-35.9%
CCN(CC)CCNC(=O)c1c(O)c2cccc3c2n(c1=O)CCC3,-12.5%,nt,?,1.9%,1.85µM*,-12.8%
COc1ccc(/C(C)=N/NC(=O)c2ccc(N(C)C)cc2)cc1,-10.9%,0.586µM*,-10.4%,-17.4%,?,-46.0%
COc1cc2c(cc1OC)C(=O)Cc1ccc3c(c1CN(C)CC2)OCO3,19.9%,?,23.4%,0.5%,9.28µM*,-5.5%
COc1ccccc1CCNC(=O)CSc1nc(=O)[nH]c2c1CCC2,19.6%,4.2%,11.0%,1.1%,?,nt
O=C(OCCc1ccccc1)c1cc(O)c(O)c(O)c1,?,-9.0%,?,-9.6%,-30.9%,nt
CCn1nc(C)c(CN2CCCC(CO)(Cc3cccc(Cl)c3)C2)c1C (centres undefined),1.1%,?,-25.8%,1.3%,?,-0.9%
COc1cccc(C(=O)Nc2cccc(-c3nnc(-c4ccco4)o3)c2)c1,27.5%,?,22.4µM*,0.8%,nt,-7.6%
Cn1c(-c2cccc([N+](=O)[O-])c2)cnc1NCc1cccc(F)c1,?,4.65µM*,0.4%,-1.1%,44.7%,-6.5%
O=C(Oc1ccc(C(=S)N2CCOCC2)cc1)c1ccc([N+](=O)[O-])cc1,-4.3%,1.47µM*,-12.4%,-3.3%,13.2%,7.5%
CC(C)(C)OC(=O)C(C)(C)O/N=C(\C(=O)O)c1csc(N)n1,-7.8%,13.4%,9.2%,1.0%,-2.2%,1.5%
